The values below come from the antibiotic and cytotoxicity screens of Wong et al. (2023).

Structures are written as SMILES. Hit rate of the full screen: of about 39,000 compounds, about 3,300 (8.5%) were called active. This excerpt belongs to a sample that is enriched for actives.

The test system of this assay is HepG2. Briefly: cytotoxicity call (relative viability < 0.9). The conditions noted are these: 10 µM.
On to `C[C@@H]1CCCCO[C@@H](CN(C)C(=O)c2ccncc2)[C@H](C)CN([C@H](C)CO)C(=O)c2cc(NS(=O)(=O)c3ccc(Cl)cc3)ccc2O1`, for which the cytotoxicity call is “inactive”. Then `C[C@@H]1CN([C@H](C)CO)C(=O)Cc2cc(NS(=O)(=O)c3cn(C)cn3)ccc2O[C@@H]1CN(C)Cc1ccc2c(c1)OCO2`, with “inactive”; and `O=C(C=Cc1ccccc1)c1ccc(O)cc1O`, with “inactive”; and `NCCSC12CC3CC(CC(C3)C1)C2`, with “inactive”.

As to `O=c1[nH][n+](-c2ccccc2)no1`, the cytotoxicity call is “inactive”.

On to `COc1ccc(-c2cc(=O)c3c(OC)c(OC)c(OC)c(OC)c3o2)cc1`, for which the cytotoxicity call was “inactive”.

For `CS(=O)(=O)N1CCc2c(-c3cnc(N)nc3)nc(N3CCOCC3)nc21`, the cytotoxicity call was “active”. To `O=c1oc2ccccc2c(O)c1Cc1c(O)c2ccccc2oc1=O` belongs “inactive”; to `C[C@H]1CN([C@@H](C)CO)C(=O)c2cc(C#CCc3ccccc3)cnc2O[C@H]1CN(C)CC1CCOCC1`, “inactive”; to `C[C@@H]1CN([C@@H](C)CO)C(=O)c2cc(NC(=O)C3CCCCC3)ccc2O[C@@H](C)CCCCO[C@@H]1CN(C)C(=O)Nc1cccc2ccccc12`, “active”. To `C[C@H]1CN([C@@H](C)CO)C(=O)c2cccc(NC(=O)Nc3cccc4ccccc34)c2O[C@H]1CN(C)C(=O)Nc1ccccc1` belongs “inactive”; to `COc1cccc(NC(=O)N(C)C[C@H]2Oc3cc(C#Cc4ccncc4)ccc3S(=O)(=O)N([C@H](C)CO)C[C@@H]2C)c1`, “active”. To `O=C(O)CC(O)(CC(=O)O)C(=O)O` [listing 2 of 2 here] belongs “inactive”; to `C[C@@H]1CN([C@@H](C)CO)C(=O)CCCn2cc(nn2)CO[C@H]1CN(C)S(=O)(=O)c1ccc(Cl)cc1`, “inactive”.

As for `Cc1ccc(S(=O)(=O)N(C)C[C@H]2OCCCC[C@H](C)Oc3ccc(NC(=O)CCC(F)(F)F)cc3C(=O)N([C@H](C)CO)C[C@H]2C)cc1`, the cytotoxicity call is “inactive”. To `Cc1noc(C)c1S(=O)(=O)Nc1ccc2c(c1)CC(=O)N([C@H](C)CO)C[C@@H](C)[C@H](CN(C)S(=O)(=O)c1ccccc1)O2` belongs “inactive”. To `Cc1cc(C(=O)NCc2cc3n(n2)CCN(S(C)(=O)=O)C3)nc(C)n1` belongs “inactive”; to `C[C@H](CO)N1C[C@H](C)[C@H](CN(C)C(=O)Nc2ccc(C(F)(F)F)cc2)Oc2ccc(NC(=O)C3CCCCC3)cc2C1=O`, “inactive”; to `COc1ccc(S(=O)(=O)N(C)C[C@H]2OCCCC[C@H](C)Oc3ccc(NC(=O)Nc4c(C)noc4C)cc3C(=O)N([C@@H](C)CO)C[C@H]2C)cc1`, “active”.

Regarding `C[C@@H]1O[C@@H](O[C@@H]2[C@@H](O)[C@@H](O[C@@H]3O[C@@H](CO)[C@H](O)[C@H]3O)[C@H](OC(=O)[C@]34CCC(C)(C)C[C@H]3C3=CC[C@H]5[C@@]6(C)C[C@H](O)[C@H](O[C@@H]7O[C@@H](C)[C@H](O)[C@@H](O[C@@H]8OC[C@@H](O)[C@H](O)[C@H]8O[C@@H]8O[C@H](CO)[C@@H](O)[C@H](O)[C@H]8O)[C@H]7O)[C@@](C)(CO)[C@@H]6CC[C@@]5(C)[C@]3(C)C[C@H]4O)O[C@H]2C)[C@H](O)[C@H](O)[C@H]1O`, the cytotoxicity call is “active”. On to `COc1ccc([C@H]2C/C=C\C[C@H](c3cccc(Cl)c3)NC(=O)[C@@H](c3ccccc3)CC(=O)N2)c(OC)c1`, for which the cytotoxicity call is “inactive”. In the case of `C[C@@H]1CN([C@H](C)CO)S(=O)(=O)c2ccc(-c3cccc(F)c3)cc2O[C@H]1CN(C)S(C)(=O)=O`, the cytotoxicity call was “inactive”. For `C[C@@H]1CN([C@H](C)CO)C(=O)c2cc(C3=CCCCC3)cnc2O[C@@H]1CN(C)C(=O)CN1CCOCC1`, the cytotoxicity call is “inactive”. Then `Cc1noc(C)c1NC(=O)Nc1cccc2c1O[C@@H](CN(C)Cc1ccc(C(F)(F)F)cc1)[C@@H](C)CN([C@H](C)CO)C2=O`, with “inactive”; and `C[C@H]1CCCCO[C@H](CN(C)C(=O)Nc2ccc(F)cc2)[C@@H](C)CN([C@@H](C)CO)C(=O)c2cc(NS(=O)(=O)c3ccc(Cl)cc3)ccc2O1`, with “active”.

On to `C[C@@H]1CCCCO[C@@H](CN(C)C(=O)C2CCCCC2)[C@@H](C)CN([C@@H](C)CO)C(=O)c2cc(NC(=O)NC3CCCCC3)ccc2O1`, for which the cytotoxicity call was “inactive”. On to `C[C@H](CO)N1C[C@H](C)[C@H](CN(C)C(=O)CN2CCOCC2)Oc2cc(C#Cc3cccc(F)c3)ccc2S1(=O)=O`, for which the cytotoxicity call is “inactive”. Take `CC(C)NC(=O)Nc1ccc2c(c1)C(=O)N([C@H](C)CO)C[C@@H](C)[C@@H](CN(C)S(=O)(=O)c1ccccc1)O2`: the cytotoxicity call is “inactive”.

For `CCCCN(CCCC)CC[C@@H](O)c1cc2c(Cl)cc(Cl)cc2c2cc(C(F)(F)F)ccc12`, the cytotoxicity call was “inactive”. Then `C[C@@H]1CCCCO[C@@H](CN(C)Cc2ccncc2)[C@@H](C)CN([C@@H](C)CO)C(=O)c2cc(NC(=O)CCC(F)(F)F)ccc2O1`, with “inactive”. `C[C@H](CO)N1C[C@H](C)[C@H](CN(C)CC2CCCCC2)OCCCC[C@H](C)Oc2ccc(NC(=O)NC3CCCCC3)cc2C1=O`: the cytotoxicity call is “inactive”.

On to `CN1C[C@@H](O)COC[C@H]2O[C@@H](CC(=O)N3CCN(c4ccccc4)CC3)CC[C@@H]21`, for which the cytotoxicity call was “inactive”. Then `C[C@@H]1CCCCO[C@H](CN(C)Cc2ccncc2)[C@H](C)CN([C@@H](C)CO)C(=O)c2cc(NC(=O)Cc3ccccc3)ccc2O1`, with “inactive”; and `C[C@@H]1CN([C@@H](C)CO)C(=O)c2cc(NC(=O)Nc3cccc4ccccc34)ccc2O[C@H]1CN(C)CC1CCCCC1`, with “inactive”.

Turning to `COc1ccccc1CNC(=O)C[C@H]1CC[C@H]2[C@@H](COC[C@H](O)CN2C(=O)Nc2ccc(F)cc2)O1`, the cytotoxicity call was “active”. To `C[C@@H]1CCCCO[C@@H](CN(C)S(=O)(=O)c2cccs2)[C@@H](C)CN([C@@H](C)CO)C(=O)c2cc(NC(=O)Cc3ccccc3)ccc2O1` belongs “inactive”; to `COc1ccc(S(=O)(=O)Nc2ccc3c(c2)C(=O)N([C@@H](C)CO)C[C@H](C)[C@@H](CN(C)S(=O)(=O)c2cn(C)cn2)O3)cc1`, “inactive”; to `NCc1ccc(C(=O)N2CCCCC2)cc1`, “inactive”. Then `C[C@@H]1CN([C@H](C)CO)C(=O)Cc2cc(NC(=O)C3CC3)ccc2O[C@H]1CN(C)Cc1ccc(Oc2ccccc2)cc1`, with “inactive”. To `Cc1ccc(S(=O)(=O)Nc2ccc3c(c2)C(=O)N([C@H](C)CO)C[C@H](C)[C@H](CN(C)C(=O)Nc2c(C)noc2C)OCCCC[C@@H](C)O3)cc1` belongs “inactive”; to `O=C(O)CC(O)(CC(=O)O)C(=O)O` [listing 1 of 2 here], “inactive”. Turning to `COc1cccc(CNC(=O)C[C@@H]2C=C[C@H](NC(=O)C3CCOCC3)[C@@H](CO)O2)c1`, the cytotoxicity call is “inactive”. Then `CO[C@@H]1CN(C)C(=O)c2cc(NC(=O)Nc3ccccc3)ccc2OC[C@@H](C)N(C(=O)CN(C)C)C[C@H]1C`, with “inactive”; and `O=C(CCCCCCC(=O)Nc1ccc([C@@H]2O[C@H](CSc3ccncc3)C[C@H](c3ccccc3)O2)cc1)NO`, with “inactive”; and `NC(=O)c1cc2ccccc2nc1C(N)=O`, with “inactive”. To `C[C@@H]1CN([C@@H](C)CO)C(=O)c2cc(NC(=O)Nc3ccccc3)ccc2O[C@@H]1CN(C)Cc1ccc(C(=O)Nc2ccccc2N)cc1` belongs “active”; to `C[C@H](CO)N1C[C@H](C)[C@@H](CN(C)Cc2ccc(F)cc2)Oc2cc(C#CC(C)(C)O)ccc2S1(=O)=O`, “inactive”. Turning to `C[C@@H]1CN([C@@H](C)CO)C(=O)Cc2cc(NC(=O)CCCCCC(=O)Nc3ccccc3N)ccc2O[C@H]1CN(C)S(C)(=O)=O`, the cytotoxicity call was “inactive”.

As to `CN(C)C(=O)Cn1c(=O)oc2ccccc21`, the cytotoxicity call was “inactive”. Then `NCCC1=CSC2=NCCN12`, with “inactive”; and `C[C@H](CO)N1C[C@H](C)[C@H](CN(C)Cc2ccc(C(F)(F)F)cc2)Oc2ccc(NC(=O)Cc3ccccc3)cc2CC1=O`, with “active”. To `CCCNC(=O)Nc1ccc2c(c1)OC[C@H](C)N(C(=O)C1CCOCC1)C[C@@H](C)[C@@H](OC)CN(C)C2=O` belongs “inactive”; to `COc1ccccc1NC(=O)N(C)C[C@@H]1OCc2ccccc2-c2c(n(C)c3ccccc23)C(=O)N([C@H](C)CO)C[C@H]1C`, “inactive”. On to `NC1=CC(=O)c2ccccc2C1=O`, for which the cytotoxicity call is “inactive”. Turning to `CC(C)(C)c1ccc(-c2nc3ccccc3s2)cc1`, the cytotoxicity call was “inactive”. Then `CN(C)CC(=O)N[C@H]1CC[C@H](CCNS(=O)(=O)c2ccccc2)O[C@H]1CO`, with “inactive”.

Regarding `COCC(=O)N(C)C[C@@H]1Oc2cc(C#Cc3ccccc3)ccc2S(=O)(=O)N([C@H](C)CO)C[C@@H]1C`, the cytotoxicity call is “inactive”. As for `C[C@@H]1CN([C@H](C)CO)C(=O)c2cc(C#CCN(C)C)cnc2O[C@@H]1CN(C)C(=O)CCN1CCCCC1`, the cytotoxicity call was “inactive”. Turning to `Cc1ccc(S(=O)(=O)N(C)C[C@H]2OCCCC[C@H](C)Oc3ccc(NC(=O)Nc4cccc5ccccc45)cc3C(=O)N([C@H](C)CO)C[C@@H]2C)cc1`, the cytotoxicity call is “inactive”. In the case of `Cc1ccc(S(=O)(=O)N(C)C[C@H]2Oc3ncc(-c4ccncc4)cc3C(=O)N([C@@H](C)CO)C[C@@H]2C)cc1`, the cytotoxicity call was “inactive”. As to `C[C@@H]1CN([C@@H](C)CO)C(=O)Cc2cc(NS(C)(=O)=O)ccc2O[C@@H]1CN(C)Cc1ccc(C(=O)O)cc1`, the cytotoxicity call was “inactive”. Then `Cc1c2oc3c(C)ccc(C(=O)N[C@@H]4C(=O)N[C@H](C(C)C)C(=O)N5CCC[C@H]5C(=O)N(C)CC(=O)N(C)[C@@H](C(C)C)C(=O)O[C@@H]4C)c3nc-2c(C(=O)N[C@@H]2C(=O)N[C@H](C(C)C)C(=O)N3CCC[C@H]3C(=O)N(C)CC(=O)N(C)[C@@H](C(C)C)C(=O)O[C@@H]2C)c(N)c1=O`, with “active”; and `CC(=O)n1cc([C@@H]2C=C(C(=O)NCc3ccccc3)O[C@H](OCc3ccc(CO)cc3)C2)c2ccccc21`, with “inactive”. Then `C[C@@H]1CN([C@H](C)CO)C(=O)c2cc(NC(=O)C3CCCCC3)ccc2O[C@@H](C)CCCCO[C@@H]1CN(C)CC1CCCCC1`, with “active”. Then `COc1ccc(C(=O)CCC(=O)O)c2ccccc12`, with “active”; and `Cc1ccc(S(=O)(=O)N(C)C[C@H]2Oc3ccc(NC(=O)Cn4cnnn4)cc3CC(=O)N([C@H](C)CO)C[C@H]2C)cc1`, with “inactive”; and `C[C@H](CO)N1C[C@H](C)[C@H](CN(C)Cc2ccncc2)Oc2c(NS(=O)(=O)c3cccs3)cccc2C1=O`, with “inactive”.

Take `Cc1ccc(S(=O)(=O)Nc2cccc3c2O[C@H](CN(C)Cc2ccc(Cl)c(Cl)c2)[C@H](C)CN([C@H](C)CO)C3=O)cc1`: the cytotoxicity call was “inactive”. As for `O=C(/C=C/c1ccccc1)C1CC1`, the cytotoxicity call is “inactive”. Then `COc1ccc(S(=O)(=O)Nc2ccc3c(c2)C(=O)N([C@@H](C)CO)C[C@@H](C)[C@H](CN(C)C(=O)C2CCCCC2)OCCCC[C@@H](C)O3)cc1`, with “inactive”; and `CC(=O)N1[C@@H]2Cn3c(ccc(-c4ccccc4)c3=O)[C@H]1[C@@H](C(=O)N1CCN(C)CC1)[C@@H]2CO`, with “inactive”; and `C[C@H]1CCCCO[C@@H](CN(C)CC2CCCCC2)[C@@H](C)CN([C@@H](C)CO)C(=O)c2cc(NC(=O)CCCN(C)C)ccc2O1`, with “active”.

`COC(=O)CCc1ccc(OC)cc1O`: the cytotoxicity call is “inactive”.
